From the supplement of paper PMC7411054
Where a name gives a salt, the structure may show the parent alone.

Columns and labels:
Assay in all cases: phenotypically active (imaging signature differs from DMSO and reproducible) at any of 0.3-9 uM (binary (1 = active, 0 = inactive)); higher = active
Settings in all cases: treatment time: 24 h
A549-ACTB-RAB5A = test system: A549-ACTB-RAB5A
Method in brief: (§1)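 Each of fifteen gene-edited A549, HepG2 and WPMY1 reporter lines, marked with BFP for segmentation and GFP and RFP/FusionRed, was treated in four wells at 0.3, 1, 3 or 9 µM for 24 h prior to live imaging. Normalisation of per-well live-cell features used solvent control wells. Deviation needed ≥3 of 4 wells beyond the 95th percentile of control Euclidean distances, and reproducibility needed a median replicate Pearson correlation above the 95th percentile of non-replicates. Both were required for phenotypic activity.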

A549-CANX-COX4 = test system: A549-CANX-COX4
Method in brief: as §1

A549-GM130-SQSTM1 = test system: A549-GM130-SQSTM1
Method in brief: as §1

A549-TP53BP1-CLTA = test system: A549-TP53BP1-CLTA
Method in brief: as §1

A549-TUBA1B-RELA = test system: A549-TUBA1B-RELA
Method in brief: as §1

HepG2-ACTB-RAB5A = test system: HepG2-ACTB-RAB5A
Method in brief: as §1

HepG2-CANX-COX4 = test system: HepG2-CANX-COX4
Method in brief: as §1

HepG2-GM130-SQSTM1 = test system: HepG2-GM130-SQSTM1
Method in brief: as §1

HepG2-TP53BP1-CLTA = test system: HepG2-TP53BP1-CLTA
Method in brief: as §1

HepG2-TUBA1B-RELA = test system: HepG2-TUBA1B-RELA
Method in brief: as §1

WPMY1-ACTB-RAB5A = test system: WPMY1-ACTB-RAB5A
Method in brief: as §1

WPMY1-CANX-COX4 = test system: WPMY1-CANX-COX4
Method in brief: as §1

WPMY1-GM130-SQSTM1 = test system: WPMY1-GM130-SQSTM1
Method in brief: as §1

WPMY1-TP53BP1-CLTA = test system: WPMY1-TP53BP1-CLTA
Method in brief: as §1

WPMY1-TUBA1B-RELA = test system: WPMY1-TUBA1B-RELA
Method in brief: as §1

Measured: phenotypically active

CC(Oc1ccc(O)cc1)(P(=O)(O)O)P(=O)(O)O
inactive: A549-ACTB-RAB5A 0 | A549-CANX-COX4 0 | A549-GM130-SQSTM1 0 | A549-TP53BP1-CLTA 0 | A549-TUBA1B-RELA 0 | HepG2-ACTB-RAB5A 0 | HepG2-CANX-COX4 0 | HepG2-GM130-SQSTM1 0 | HepG2-TP53BP1-CLTA 0 | HepG2-TUBA1B-RELA 0 | WPMY1-ACTB-RAB5A 0 | WPMY1-CANX-COX4 0 | WPMY1-GM130-SQSTM1 0 | WPMY1-TP53BP1-CLTA 0 | WPMY1-TUBA1B-RELA 0

CN(C)CCc1c[nH]c2ccc(Cn3cncn3)cc12 [rizatriptan]
inactive: A549-ACTB-RAB5A 0 | A549-CANX-COX4 0 | A549-GM130-SQSTM1 0 | A549-TP53BP1-CLTA 0 | A549-TUBA1B-RELA 0 | HepG2-ACTB-RAB5A 0 | HepG2-CANX-COX4 0 | HepG2-GM130-SQSTM1 0 | HepG2-TP53BP1-CLTA 0 | HepG2-TUBA1B-RELA 0 | WPMY1-ACTB-RAB5A 0 | WPMY1-CANX-COX4 0 | WPMY1-GM130-SQSTM1 0 | WPMY1-TP53BP1-CLTA 0 | WPMY1-TUBA1B-RELA 0

CN(C)c1nc(N(C)C)nc(N(C)C)n1 [altretamine]
inactive: A549-ACTB-RAB5A 0 | A549-CANX-COX4 0 | A549-GM130-SQSTM1 0 | A549-TP53BP1-CLTA 0 | A549-TUBA1B-RELA 0 | HepG2-ACTB-RAB5A 0 | HepG2-CANX-COX4 0 | HepG2-GM130-SQSTM1 0 | HepG2-TP53BP1-CLTA 0 | HepG2-TUBA1B-RELA 0 | WPMY1-ACTB-RAB5A 0 | WPMY1-CANX-COX4 0 | WPMY1-GM130-SQSTM1 0 | WPMY1-TP53BP1-CLTA 0 | WPMY1-TUBA1B-RELA 0

NS(=O)(=O)c1cc2c(cc1Cl)NC(C1CC3C=CC1C3)NS2(=O)=O (stereo not given) [cyclothiazide]
inactive: A549-ACTB-RAB5A 0 | A549-CANX-COX4 0 | A549-GM130-SQSTM1 0 | A549-TP53BP1-CLTA 0 | A549-TUBA1B-RELA 0 | HepG2-ACTB-RAB5A 0 | HepG2-CANX-COX4 0 | HepG2-GM130-SQSTM1 0 | HepG2-TP53BP1-CLTA 0 | HepG2-TUBA1B-RELA 0 | WPMY1-ACTB-RAB5A 0 | WPMY1-CANX-COX4 0 | WPMY1-GM130-SQSTM1 0 | WPMY1-TP53BP1-CLTA 0 | WPMY1-TUBA1B-RELA 0

O=C1CCc2cc(OCCCCc3nnnn3C3CCCCC3)ccc2N1 [Cilostazol]
inactive: A549-ACTB-RAB5A 0 | A549-CANX-COX4 0 | A549-GM130-SQSTM1 0 | A549-TP53BP1-CLTA 0 | A549-TUBA1B-RELA 0 | HepG2-ACTB-RAB5A 0 | HepG2-CANX-COX4 0 | HepG2-GM130-SQSTM1 0 | HepG2-TP53BP1-CLTA 0 | HepG2-TUBA1B-RELA 0 | WPMY1-ACTB-RAB5A 0 | WPMY1-CANX-COX4 0 | WPMY1-GM130-SQSTM1 0 | WPMY1-TP53BP1-CLTA 0 | WPMY1-TUBA1B-RELA 0

C[C@H](NCCc1ccc(O)cc1)[C@H](O)c1ccc(O)cc1 [ritodrine]
inactive: A549-ACTB-RAB5A 0 | A549-CANX-COX4 0 | A549-GM130-SQSTM1 0 | A549-TP53BP1-CLTA 0 | A549-TUBA1B-RELA 0 | HepG2-ACTB-RAB5A 0 | HepG2-CANX-COX4 0 | HepG2-GM130-SQSTM1 0 | HepG2-TP53BP1-CLTA 0 | HepG2-TUBA1B-RELA 0 | WPMY1-ACTB-RAB5A 0 | WPMY1-CANX-COX4 0 | WPMY1-GM130-SQSTM1 0 | WPMY1-TP53BP1-CLTA 0 | WPMY1-TUBA1B-RELA 0

O=C(c1cccc(Br)c1)N1CCC(N2CCCC2)CC1 [UNC 926 hydrochloride]
inactive: A549-ACTB-RAB5A 0 | A549-CANX-COX4 0 | A549-GM130-SQSTM1 0 | A549-TP53BP1-CLTA 0 | A549-TUBA1B-RELA 0 | HepG2-ACTB-RAB5A 0 | HepG2-CANX-COX4 0 | HepG2-GM130-SQSTM1 0 | HepG2-TP53BP1-CLTA 0 | HepG2-TUBA1B-RELA 0 | WPMY1-ACTB-RAB5A 0 | WPMY1-CANX-COX4 0 | WPMY1-GM130-SQSTM1 0 | WPMY1-TP53BP1-CLTA 0 | WPMY1-TUBA1B-RELA 0

CCCNC(=O)NS(=O)(=O)c1ccc(Cl)cc1 [chlorpropamide]
inactive: A549-ACTB-RAB5A 0 | A549-CANX-COX4 0 | A549-GM130-SQSTM1 0 | A549-TP53BP1-CLTA 0 | A549-TUBA1B-RELA 0 | HepG2-ACTB-RAB5A 0 | HepG2-CANX-COX4 0 | HepG2-GM130-SQSTM1 0 | HepG2-TP53BP1-CLTA 0 | HepG2-TUBA1B-RELA 0 | WPMY1-ACTB-RAB5A 0 | WPMY1-CANX-COX4 0 | WPMY1-GM130-SQSTM1 0 | WPMY1-TP53BP1-CLTA 0 | WPMY1-TUBA1B-RELA 0

C[C@H](N[C@@H](CCc1ccccc1)C(=O)O)C(=O)N1CCC[C@H]1C(=O)O [enalaprilat]
inactive: A549-ACTB-RAB5A 0 | A549-CANX-COX4 0 | A549-GM130-SQSTM1 0 | A549-TP53BP1-CLTA 0 | A549-TUBA1B-RELA 0 | HepG2-ACTB-RAB5A 0 | HepG2-CANX-COX4 0 | HepG2-GM130-SQSTM1 0 | HepG2-TP53BP1-CLTA 0 | HepG2-TUBA1B-RELA 0 | WPMY1-ACTB-RAB5A 0 | WPMY1-CANX-COX4 0 | WPMY1-GM130-SQSTM1 0 | WPMY1-TP53BP1-CLTA 0 | WPMY1-TUBA1B-RELA 0

CC1=CC(=O)C2=C(C)CC[C@@H]3[C@H](OC(=O)[C@H]3C)[C@@H]12 [Leucomisine]
inactive: A549-ACTB-RAB5A 0 | A549-CANX-COX4 0 | A549-GM130-SQSTM1 0 | A549-TP53BP1-CLTA 0 | A549-TUBA1B-RELA 0 | HepG2-ACTB-RAB5A 0 | HepG2-CANX-COX4 0 | HepG2-GM130-SQSTM1 0 | HepG2-TP53BP1-CLTA 0 | HepG2-TUBA1B-RELA 0 | WPMY1-ACTB-RAB5A 0 | WPMY1-CANX-COX4 0 | WPMY1-GM130-SQSTM1 0 | WPMY1-TP53BP1-CLTA 0 | WPMY1-TUBA1B-RELA 0

c1ccc2c(c1)CN1CCCC1=N2 [Desoxypeganine Hydrochloride]
inactive: A549-ACTB-RAB5A 0 | A549-CANX-COX4 0 | A549-GM130-SQSTM1 0 | A549-TP53BP1-CLTA 0 | A549-TUBA1B-RELA 0 | HepG2-ACTB-RAB5A 0 | HepG2-CANX-COX4 0 | HepG2-GM130-SQSTM1 0 | HepG2-TP53BP1-CLTA 0 | HepG2-TUBA1B-RELA 0 | WPMY1-ACTB-RAB5A 0 | WPMY1-CANX-COX4 0 | WPMY1-GM130-SQSTM1 0 | WPMY1-TP53BP1-CLTA 0 | WPMY1-TUBA1B-RELA 0

Cc1cc(C(=O)NNCc2ccccc2)no1 [isocarboxazid]
inactive: A549-ACTB-RAB5A 0 | A549-CANX-COX4 0 | A549-GM130-SQSTM1 0 | A549-TP53BP1-CLTA 0 | A549-TUBA1B-RELA 0 | HepG2-ACTB-RAB5A 0 | HepG2-CANX-COX4 0 | HepG2-GM130-SQSTM1 0 | HepG2-TP53BP1-CLTA 0 | HepG2-TUBA1B-RELA 0 | WPMY1-ACTB-RAB5A 0 | WPMY1-CANX-COX4 0 | WPMY1-GM130-SQSTM1 0 | WPMY1-TP53BP1-CLTA 0 | WPMY1-TUBA1B-RELA 0
